Results as given in ChEMBL document CHEMBL1961873, “Compounds: GSK PKIS; Assays: Nanosyn kinase panel” (2012).

Key:
[1] = target: Tyrosine-protein kinase Fyn (Homo sapiens) (UniProt P06241); details: at 1 µM
[2] = target: Tyrosine-protein kinase HCK (Homo sapiens) (UniProt P08631); details: at 0.1 µM
[3] = target: Tyrosine-protein kinase HCK (Homo sapiens) (UniProt P08631); details: at 1 µM
[4] = target: Insulin-like growth factor 1 receptor (Homo sapiens) (UniProt P08069); details: at 0.1 µM
[5] = target: Insulin-like growth factor 1 receptor (Homo sapiens) (UniProt P08069); details: at 1 µM
[6] = target: Insulin receptor (Homo sapiens) (UniProt P06213); details: at 0.1 µM
[7] = target: Insulin receptor (Homo sapiens) (UniProt P06213); details: at 1 µM
[8] = target: Insulin receptor-related protein (Homo sapiens) (UniProt P14616); details: at 0.1 µM
[9] = target: Insulin receptor-related protein (Homo sapiens) (UniProt P14616); details: at 1 µM
[10] = target: T1, Tyrosine-protein kinase ITK/TSK (Homo sapiens) (UniProt Q08881); details: at 0.1 µM
T1 sequence (whole entry): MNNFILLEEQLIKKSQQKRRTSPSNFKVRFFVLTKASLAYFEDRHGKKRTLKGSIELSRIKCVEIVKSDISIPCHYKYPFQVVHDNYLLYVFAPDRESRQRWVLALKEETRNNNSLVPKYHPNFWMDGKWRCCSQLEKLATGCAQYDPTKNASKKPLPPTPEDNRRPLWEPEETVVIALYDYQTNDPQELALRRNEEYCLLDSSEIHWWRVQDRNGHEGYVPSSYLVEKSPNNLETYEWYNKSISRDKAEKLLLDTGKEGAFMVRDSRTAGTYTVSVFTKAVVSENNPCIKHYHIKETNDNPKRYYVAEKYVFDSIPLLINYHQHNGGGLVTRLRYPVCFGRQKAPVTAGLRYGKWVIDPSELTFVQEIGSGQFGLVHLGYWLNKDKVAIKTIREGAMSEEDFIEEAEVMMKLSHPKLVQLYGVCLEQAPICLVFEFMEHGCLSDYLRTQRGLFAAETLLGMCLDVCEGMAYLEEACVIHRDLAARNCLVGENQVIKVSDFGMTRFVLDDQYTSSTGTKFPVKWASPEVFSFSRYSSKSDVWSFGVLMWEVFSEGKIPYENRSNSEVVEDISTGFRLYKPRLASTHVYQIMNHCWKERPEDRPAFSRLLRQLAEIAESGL

[11] = target: T1, Tyrosine-protein kinase ITK/TSK (Homo sapiens); details: at 1 µM
[12] = target: Tyrosine-protein kinase JAK1 (Homo sapiens) (UniProt P23458); details: at 0.1 µM
[13] = target: Tyrosine-protein kinase JAK1 (Homo sapiens) (UniProt P23458); details: at 1 µM
[14] = target: Tyrosine-protein kinase JAK2 (Homo sapiens) (UniProt O60674); details: at 0.1 µM
[15] = target: Tyrosine-protein kinase JAK2 (Homo sapiens) (UniProt O60674); details: at 1 µM
[16] = target: T2, Tyrosine-protein kinase JAK3 (Homo sapiens) (UniProt P52333); details: at 0.1 µM
T2 sequence (whole entry): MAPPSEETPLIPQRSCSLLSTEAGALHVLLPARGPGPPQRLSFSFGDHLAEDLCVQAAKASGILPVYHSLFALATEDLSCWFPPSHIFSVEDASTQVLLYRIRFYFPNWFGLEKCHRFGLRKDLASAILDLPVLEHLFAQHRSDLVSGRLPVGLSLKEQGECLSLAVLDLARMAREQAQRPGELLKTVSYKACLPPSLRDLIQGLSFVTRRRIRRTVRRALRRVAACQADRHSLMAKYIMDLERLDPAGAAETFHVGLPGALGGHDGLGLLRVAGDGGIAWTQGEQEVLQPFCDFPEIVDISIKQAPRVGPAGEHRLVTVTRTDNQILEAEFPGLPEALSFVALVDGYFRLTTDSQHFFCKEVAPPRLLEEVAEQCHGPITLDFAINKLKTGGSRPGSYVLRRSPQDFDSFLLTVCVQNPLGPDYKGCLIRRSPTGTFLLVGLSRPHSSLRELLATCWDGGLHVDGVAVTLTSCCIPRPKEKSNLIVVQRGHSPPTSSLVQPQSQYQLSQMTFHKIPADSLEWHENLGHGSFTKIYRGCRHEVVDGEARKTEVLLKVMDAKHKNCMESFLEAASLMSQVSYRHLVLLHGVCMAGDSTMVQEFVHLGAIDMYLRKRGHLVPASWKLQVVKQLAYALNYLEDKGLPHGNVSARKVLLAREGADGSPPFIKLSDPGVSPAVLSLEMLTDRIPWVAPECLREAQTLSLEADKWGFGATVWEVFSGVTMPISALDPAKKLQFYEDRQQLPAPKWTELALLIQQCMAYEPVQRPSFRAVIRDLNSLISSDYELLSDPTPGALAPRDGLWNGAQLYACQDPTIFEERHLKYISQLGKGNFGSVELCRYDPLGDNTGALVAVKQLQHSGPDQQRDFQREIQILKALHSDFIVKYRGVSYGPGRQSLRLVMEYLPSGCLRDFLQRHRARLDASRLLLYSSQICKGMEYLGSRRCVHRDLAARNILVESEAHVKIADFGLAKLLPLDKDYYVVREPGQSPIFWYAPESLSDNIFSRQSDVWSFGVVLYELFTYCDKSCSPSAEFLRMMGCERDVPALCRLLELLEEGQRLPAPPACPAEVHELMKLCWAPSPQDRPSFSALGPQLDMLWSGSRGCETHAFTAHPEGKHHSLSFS

[17] = target: T2, Tyrosine-protein kinase JAK3 (Homo sapiens); details: at 1 µM
[18] = target: Vascular endothelial growth factor receptor 2 (Homo sapiens) (UniProt P35968); details: at 0.1 µM
[19] = target: Vascular endothelial growth factor receptor 2 (Homo sapiens) (UniProt P35968); details: at 1 µM
[20] = target: Mast/stem cell growth factor receptor Kit (Homo sapiens) (UniProt P10721); details: at 0.1 µM;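 note: values are mean inhibition of KIT, from the GSK PKIS dataset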

Insulin receptor-related protein (Homo sapiens), sequence (P14616 27-742 limits assumed): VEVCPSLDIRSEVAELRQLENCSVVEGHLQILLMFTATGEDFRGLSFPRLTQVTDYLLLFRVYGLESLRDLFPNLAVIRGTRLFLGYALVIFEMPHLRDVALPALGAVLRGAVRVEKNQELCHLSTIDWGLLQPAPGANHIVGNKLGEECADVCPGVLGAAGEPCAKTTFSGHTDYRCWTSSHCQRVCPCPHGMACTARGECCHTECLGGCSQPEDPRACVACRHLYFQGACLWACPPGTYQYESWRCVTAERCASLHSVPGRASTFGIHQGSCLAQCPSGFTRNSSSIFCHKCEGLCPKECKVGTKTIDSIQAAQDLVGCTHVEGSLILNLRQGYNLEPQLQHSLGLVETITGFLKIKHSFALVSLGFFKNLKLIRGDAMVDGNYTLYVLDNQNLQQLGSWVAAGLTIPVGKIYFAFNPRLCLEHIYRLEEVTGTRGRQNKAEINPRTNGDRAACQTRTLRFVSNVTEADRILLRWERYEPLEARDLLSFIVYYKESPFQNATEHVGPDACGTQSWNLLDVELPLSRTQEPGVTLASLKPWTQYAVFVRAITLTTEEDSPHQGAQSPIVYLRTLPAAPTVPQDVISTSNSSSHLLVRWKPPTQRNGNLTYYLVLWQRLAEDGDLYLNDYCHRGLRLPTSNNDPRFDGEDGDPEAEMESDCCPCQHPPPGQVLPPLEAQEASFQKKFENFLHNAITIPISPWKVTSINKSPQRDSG
Insulin receptor-related protein (Homo sapiens), sequence (P14616 747-1297 limits assumed): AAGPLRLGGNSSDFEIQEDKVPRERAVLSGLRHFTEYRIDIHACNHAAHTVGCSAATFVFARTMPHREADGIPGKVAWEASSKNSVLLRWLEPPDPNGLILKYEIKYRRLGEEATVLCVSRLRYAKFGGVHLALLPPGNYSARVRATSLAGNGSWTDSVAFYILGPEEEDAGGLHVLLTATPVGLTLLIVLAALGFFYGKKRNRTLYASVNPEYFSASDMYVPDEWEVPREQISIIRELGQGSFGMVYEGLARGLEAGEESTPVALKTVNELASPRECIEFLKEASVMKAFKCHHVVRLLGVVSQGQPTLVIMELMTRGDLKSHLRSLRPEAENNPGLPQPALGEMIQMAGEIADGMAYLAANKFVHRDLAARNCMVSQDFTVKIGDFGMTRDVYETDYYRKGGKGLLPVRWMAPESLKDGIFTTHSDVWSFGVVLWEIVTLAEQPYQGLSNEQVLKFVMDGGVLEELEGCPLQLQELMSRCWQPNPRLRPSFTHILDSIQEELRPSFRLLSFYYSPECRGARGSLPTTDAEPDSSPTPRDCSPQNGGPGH
Tyrosine-protein kinase HCK (Homo sapiens), sequence (P08631 2-526 limits assumed): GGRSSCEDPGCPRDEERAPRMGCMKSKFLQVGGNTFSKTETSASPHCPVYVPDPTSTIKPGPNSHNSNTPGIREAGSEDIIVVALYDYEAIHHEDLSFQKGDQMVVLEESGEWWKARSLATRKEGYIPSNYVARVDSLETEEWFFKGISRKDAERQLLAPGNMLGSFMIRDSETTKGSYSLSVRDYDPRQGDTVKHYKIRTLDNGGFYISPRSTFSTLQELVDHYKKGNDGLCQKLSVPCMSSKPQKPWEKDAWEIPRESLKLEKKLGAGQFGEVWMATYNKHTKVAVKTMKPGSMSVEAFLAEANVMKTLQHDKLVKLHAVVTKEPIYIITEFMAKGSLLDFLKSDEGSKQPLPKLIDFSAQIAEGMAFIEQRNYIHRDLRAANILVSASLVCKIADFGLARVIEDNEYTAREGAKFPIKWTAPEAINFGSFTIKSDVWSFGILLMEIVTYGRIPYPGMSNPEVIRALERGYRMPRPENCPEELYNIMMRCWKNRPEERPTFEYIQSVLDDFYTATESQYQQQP
Insulin receptor (Homo sapiens), sequence (P06213 28-758 limits assumed): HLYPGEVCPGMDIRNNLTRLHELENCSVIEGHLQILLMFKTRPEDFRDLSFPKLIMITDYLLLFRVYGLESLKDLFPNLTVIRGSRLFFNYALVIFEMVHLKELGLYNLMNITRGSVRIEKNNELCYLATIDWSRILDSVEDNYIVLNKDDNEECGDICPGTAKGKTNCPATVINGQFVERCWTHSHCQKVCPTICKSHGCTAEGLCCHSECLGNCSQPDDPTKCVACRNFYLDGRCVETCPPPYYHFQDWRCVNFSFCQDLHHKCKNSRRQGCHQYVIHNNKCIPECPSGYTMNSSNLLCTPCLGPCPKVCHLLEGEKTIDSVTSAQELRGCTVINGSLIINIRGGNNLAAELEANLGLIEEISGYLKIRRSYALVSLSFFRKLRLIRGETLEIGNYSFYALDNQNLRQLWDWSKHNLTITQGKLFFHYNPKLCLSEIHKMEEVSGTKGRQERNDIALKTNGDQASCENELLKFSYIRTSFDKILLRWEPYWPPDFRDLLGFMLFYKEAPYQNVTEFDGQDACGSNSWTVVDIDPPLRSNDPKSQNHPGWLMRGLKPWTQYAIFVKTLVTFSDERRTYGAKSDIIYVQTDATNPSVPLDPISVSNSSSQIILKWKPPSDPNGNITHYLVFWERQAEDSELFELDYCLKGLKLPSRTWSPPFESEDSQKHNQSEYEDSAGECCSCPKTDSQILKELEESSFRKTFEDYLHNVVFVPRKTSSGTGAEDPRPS
Insulin receptor (Homo sapiens), sequence (P06213 763-1382 limits assumed): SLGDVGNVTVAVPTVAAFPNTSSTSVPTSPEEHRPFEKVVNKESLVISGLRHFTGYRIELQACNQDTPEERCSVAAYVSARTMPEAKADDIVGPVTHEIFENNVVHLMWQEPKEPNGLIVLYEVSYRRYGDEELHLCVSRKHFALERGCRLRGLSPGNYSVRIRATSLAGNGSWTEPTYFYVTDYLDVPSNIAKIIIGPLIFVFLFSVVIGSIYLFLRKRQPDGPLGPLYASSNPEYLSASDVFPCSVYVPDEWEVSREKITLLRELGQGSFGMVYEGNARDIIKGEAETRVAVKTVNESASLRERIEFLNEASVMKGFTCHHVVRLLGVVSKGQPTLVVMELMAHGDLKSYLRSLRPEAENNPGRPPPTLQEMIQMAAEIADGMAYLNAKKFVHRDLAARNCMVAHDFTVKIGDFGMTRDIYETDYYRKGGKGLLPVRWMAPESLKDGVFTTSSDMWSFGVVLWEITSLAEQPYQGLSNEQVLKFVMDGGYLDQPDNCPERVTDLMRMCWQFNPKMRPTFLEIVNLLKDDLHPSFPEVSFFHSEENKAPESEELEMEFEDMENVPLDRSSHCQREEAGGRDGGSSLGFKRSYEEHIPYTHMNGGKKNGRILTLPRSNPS
Tyrosine-protein kinase JAK1 (Homo sapiens), sequence (P23458 whole entry): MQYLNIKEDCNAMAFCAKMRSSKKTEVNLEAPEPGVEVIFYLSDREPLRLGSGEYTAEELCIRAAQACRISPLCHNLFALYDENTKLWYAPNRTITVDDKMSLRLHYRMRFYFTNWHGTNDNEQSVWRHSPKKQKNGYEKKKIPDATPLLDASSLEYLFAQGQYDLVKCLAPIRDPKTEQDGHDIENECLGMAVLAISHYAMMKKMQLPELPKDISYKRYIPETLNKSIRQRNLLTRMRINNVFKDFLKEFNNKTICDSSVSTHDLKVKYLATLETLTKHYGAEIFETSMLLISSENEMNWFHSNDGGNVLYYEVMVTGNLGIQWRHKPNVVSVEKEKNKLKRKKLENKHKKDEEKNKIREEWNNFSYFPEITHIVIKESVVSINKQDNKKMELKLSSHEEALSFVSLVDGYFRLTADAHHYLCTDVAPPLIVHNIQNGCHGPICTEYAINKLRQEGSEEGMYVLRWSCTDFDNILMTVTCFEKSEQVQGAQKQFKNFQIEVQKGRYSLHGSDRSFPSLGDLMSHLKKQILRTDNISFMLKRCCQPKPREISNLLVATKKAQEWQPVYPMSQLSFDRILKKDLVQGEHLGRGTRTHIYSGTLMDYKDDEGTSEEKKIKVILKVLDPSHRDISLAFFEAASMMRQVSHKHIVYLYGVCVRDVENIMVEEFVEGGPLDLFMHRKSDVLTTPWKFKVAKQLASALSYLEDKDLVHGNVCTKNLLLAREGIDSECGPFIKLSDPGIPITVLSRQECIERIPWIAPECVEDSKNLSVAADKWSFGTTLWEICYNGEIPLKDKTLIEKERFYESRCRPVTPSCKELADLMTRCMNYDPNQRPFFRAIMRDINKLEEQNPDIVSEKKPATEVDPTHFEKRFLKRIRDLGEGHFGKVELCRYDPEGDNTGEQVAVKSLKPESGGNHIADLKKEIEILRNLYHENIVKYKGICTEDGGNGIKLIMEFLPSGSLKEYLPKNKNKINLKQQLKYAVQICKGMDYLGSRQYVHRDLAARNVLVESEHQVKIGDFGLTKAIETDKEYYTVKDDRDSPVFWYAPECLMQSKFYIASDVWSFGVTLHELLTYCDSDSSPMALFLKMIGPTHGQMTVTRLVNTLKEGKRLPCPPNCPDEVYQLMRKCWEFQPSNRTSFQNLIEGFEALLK
Tyrosine-protein kinase Fyn (Homo sapiens), sequence (P06241 2-537 limits assumed): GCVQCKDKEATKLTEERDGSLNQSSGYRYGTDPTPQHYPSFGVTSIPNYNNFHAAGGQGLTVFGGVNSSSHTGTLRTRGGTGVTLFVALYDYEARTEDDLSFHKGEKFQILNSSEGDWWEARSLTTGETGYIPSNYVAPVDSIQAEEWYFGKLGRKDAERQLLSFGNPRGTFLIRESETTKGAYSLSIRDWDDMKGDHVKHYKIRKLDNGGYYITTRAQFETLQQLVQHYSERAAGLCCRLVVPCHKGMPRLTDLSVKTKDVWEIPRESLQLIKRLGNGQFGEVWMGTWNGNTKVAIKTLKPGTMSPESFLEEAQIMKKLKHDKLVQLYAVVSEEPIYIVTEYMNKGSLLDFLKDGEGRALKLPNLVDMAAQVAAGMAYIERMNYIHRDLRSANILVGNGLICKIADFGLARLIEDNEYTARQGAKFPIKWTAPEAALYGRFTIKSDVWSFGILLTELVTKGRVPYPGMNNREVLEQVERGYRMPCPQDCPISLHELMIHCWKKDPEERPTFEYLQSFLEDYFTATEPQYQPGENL

SMILES	inhibition [1] [%]	inhibition [2] [%]	inhibition [3] [%]	inhibition [4] [%]	inhibition [5] [%]	inhibition [6] [%]	inhibition [7] [%]	inhibition [8] [%]	inhibition [9] [%]	inhibition [10] [%]	inhibition [11] [%]	inhibition [12] [%]	inhibition [13] [%]	inhibition [14] [%]	inhibition [15] [%]	inhibition [16] [%]	inhibition [17] [%]	inhibition [18] [%]	inhibition [19] [%]	inhibition [20] [%]
COc1cc(N2CCN(C(C)C)CC2)ccc1Nc1nc(Nc2ccc(F)cc2C(N)=O)c2cc[nH]c2n1	9.69	3.05	7.94	101	101	103	102	76.1	96.7	2.65	5.47	3.68	2.03	2.05	2.59	0.12	11.6	4.96	15.3	-0.57
Fc1ccc(-c2cc(-c3c[nH]nc3-c3ccccn3)ccn2)cc1	5	5.58	6.04	0.26	1.04	6.47	5.34	2.45	2.16	0.99	0.13	4.79	14.2	1	0.86	-0.89	-3.5	7.31	22.2	5.29
O=C(Nc1n[nH]c2cc(-c3ccc(F)cc3)ccc12)C1CC1	3.69	5.36	8.36	4.19	0.88	3.21	5.18	1.75	1.45	1.07	2.49	1.55	4.17	1.12	1.73	-0.91	-0.96	6.51	19.5	3.1
NC(=O)c1sc(-n2cnc3ccc(C(F)(F)F)cc32)cc1OCc1ccccc1Br	4.41	5.59	5.95	3.3	1.19	4.46	5.5	1.61	0.64	1.03	-0.19	3.49	10.6	1.84	3.26	-1.41	0.92	6.34	7.31	5.23
N#Cc1c(NC(=O)c2ccc(F)cc2)sc2c1CCCC2	3.42	1.68	3.88	0.23	-0.52	3.54	2.79	-2.15	-0.16	0.64	0.63	1.63	6.11	-0.41	0.9	0.53	2.52	4.31	6.96	6.24
CN1CCC(n2cnc(-c3ccc(F)cc3)c2-c2ccnc(N)n2)CC1	7.42	3.15	7.9	0.43	3.19	2.01	5.41	0.89	1.43	1.04	6.65	1.99	8.12	0.06	0.49	-0.36	-2.05	3.28	10.8	1.87
c1ccc(COc2ccc(Nc3ncnc4ccc(-c5ccco5)cc34)cc2)cc1	3.93	1.03	1.93	-0.83	-0.77	0.94	0.94	0.38	0.28	-0.91	0.76	4	2.21	0.1	-0.74	-2.56	-0.1	0.23	-0.38	0.2
COC(=O)c1sc(-n2cnc3cc(OC)c(OC)cc32)cc1OCc1ccccc1C(F)(F)F	56.3	9.79	28.1	0.42	0.25	5.09	5.96	1.78	-0.14	1.1	1.09	3.38	-0.23	0.91	5.28	0.11	10.7	15.2	49.6	2.41
Cc1cccc2c1NC(=O)/C2=N\Nc1ccc(S(N)(=O)=O)cc1	1.92	4.11	6.57	1.39	2.37	2.44	2.27	6.42	0.05	1.75	2.45	3.68	0.61	2.04	4	0	4.14	1.56	1.84	8.83
COc1ccc(-c2cc(-c3c[nH]nc3-c3ccccn3)ccn2)cc1	3.5	4.81	10.3	3.75	3.01	4.5	3.43	3.63	3.15	1.28	2.05	4.74	7.4	1.59	4.19	-1.18	-0.62	12.7	48	5.05
c1cc(-c2cnn3nc(N4CCOCC4)ccc23)nc(NC2CC2)n1	4.87	7.14	11.7	4.81	5	4.73	8.56	2.65	1.15	1.06	3.22	0.54	-6.96	2.21	1.85	-1.14	-0.05	12.9	48	6.83
Cc1ccc(O)cc1Nc1ccnc2cc(-c3ccccn3)ccc12	88.5	70.9	87.9	5.77	4.82	5.4	5.51	5.36	3.66	1.62	2.42	7.02	3.25	2.62	3.62	-1.06	0.79	78.6	93.5	10.4
COc1ccc(CNC(=O)c2ccc(-c3cc(-c4nnc(C)o4)ccc3C)cc2)cc1	2.79	5.56	4.62	-2.65	0.47	0.9	0.55	0.27	0.52	2.25	2.72	7.51	19.9	1.15	1.48	1.7	3	5.17	9.11	2.42
